Test results published in PubChem BioAssay.
Active and inactive are the calls of the source. Unless noted, how the calls were made is not given here.

What was measured:
[1] = test system: Wnt5a (protein binding on small-molecule microarray); test: small molecules binding Wnt5a protein – biophysical, small-molecule microarray, 635/667 nm fluorescence, primary screen (AID 1142); conditions: 635 nm fluorescence, higher = more signal;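 further: fluorescence read at 667 nm with signal to noise per printed feature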
[2] = ATP-based viability of Huh7 replicon cells – cell-based, CellTiter-Glo luminescence, basal, 48 h, cytotoxicity control for HCV replication inhibitor project, primary screen (AID 1143); conditions: higher = more signal, called active from +8 up or from −8 down;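 further: Huh7 hepatoma cells carrying a hepatitis C replication reporter with no stimulus; test concentration not given here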
[3] = Pseudomonas biofilm growth suppression – PAO1 strain, BacTiter-Glo luminescence, LB-PBS, primary screen (AID 1144); conditions: P. aeruginosa PAO1 biofilm, 12 h, higher = more signal
[4] = basal CRE-LacZ reporter activity in PC12 – cell-based, unstimulated, primary screen (AID 1145); conditions: no forskolin, luminescence, 4.5 h, higher = more signal, called active from +8 up or from −8 down
[5] = forskolin-driven CRE-LacZ activity in PC12 – cell-based, CRE-LacZ reporter, forskolin-stimulated, primary screen (AID 1146); conditions: luminescence, 4.5 h, higher = more signal, called active from +8 up or from −8 down;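 further: PC12 cells with 6xCRE LacZ reporter stimulated by forskolin 10 µM; beta-galactosidase reporter signal reflecting CREB driven transcription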
[6] = target: Streptavidin (Streptomyces avidinii) (UniProt P22629); test: compounds binding control protein streptavidin – biophysical, small-molecule microarray, 635/667 nm fluorescence, artefact control for SMM compound annotation, primary screen (AID 1147); conditions: higher = more signal;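 further: signal reflects streptavidin binding to arrayed compounds as a control protein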
[7] = probe aInhba binding on compound microarray – biochemical, small-molecule microarray, 635/667 nm fluorescence, primary screen (AID 1148); conditions: higher = more signal;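 further: score merges 667nm spot fluorescence with signal-to-noise for antibody binding to printed compounds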
Torsin-1A (Homo sapiens) [8] = target: Torsin-1A (Homo sapiens) (UniProt O14656); test: TOR1A wild-type binding on microarray – cell lysate, small-molecule microarray, lysate, 635/667 nm, primary screen (AID 1149); conditions: COS7 hTOR1A-WT lysate, 635 nm fluorescence, higher = more signal
Torsin-1A (Homo sapiens) [9] = target: Torsin-1A (Homo sapiens) (UniProt O14656); test: torsin A mutant lysate binding on microarrays – cell lysate, small-molecule microarray, COS7 lysate, 635/667 nm fluorescence, primary screen (AID 1150); conditions: COS7 hTOR1A mutant lysate, 635 nm fluorescence, higher = more signal;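 further: score pools 667 nm emission and signal to noise measuring lysate protein binding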
[10] = test system: Sonic hedgehog protein (Shh); test: Sonic hedgehog microarray binding compounds – biochemical, small-molecule microarray, 635/667 nm fluorescence, primary screen (AID 1151); conditions: 635 nm fluorescence, higher = more signal;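 further: Shh protein binding to compounds spotted on small-molecule microarray slides; score combines spot fluorescence intensity with signal-to-noise across triplicate slides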
[11] = optical density shifts of acrAB sulA E. coli – strain DRC41, OD650, 48 h, E. coli filamentation inducer project, primary screen (AID 1152); conditions: higher = more signal, called active from +8 up or from −8 down;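 further: E. coli MC1000 strain DRC41 lacking acrAB efflux pump and sulA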
[12] = probe aLefty1 binding on compound microarray – biochemical, small-molecule microarray, 635/667 nm fluorescence, primary screen (AID 1153); conditions: higher = more signal;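 further: score merges spot fluorescence with signal-to-noise ratio from the scanned slide images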
[13] = plasmodial surface anion channel blockers, osmotic lysis – cell-based, P. falciparum Indochina, OD700, 1 h, primary screen (AID 1154); conditions: P. falciparum Indochina infected RBC osmotic lysis, higher = more signal, called active from +8 up or from −8 down
[14] = plasmodial surface anion channel blockers, osmotic lysis – cell-based, P. falciparum Indochina, OD700, 2 h, primary screen (AID 1155);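 further: lysis reports solute entry through the parasite surface anion channel PSAC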; conditions: P. falciparum Indochina infected erythrocytes, higher = more signal, called active from +8 up or from −8 down
[15] = changes in parasitized red cell lysis, either direction – P. falciparum Indochina, OD700, 3 h, PSAC antagonist project, primary screen (AID 1156); conditions: P. falciparum-infected erythrocytes, osmotic lysis, higher = more signal, called active from +8 up or from −8 down
[16] = plasmodial surface anion channel blockers, osmotic lysis – cell-based, P. falciparum Indochina, OD700, 18 h, primary screen (AID 1157); conditions: P. falciparum Indochina infected erythrocytes, osmotic lysis OD700, 18 h; higher = more signal, called active from +8 up or from −8 down
[17] = S6 kinase pathway phospho-S6 level changes – cell-based, A549, cytoblot, luminescence, serum-stimulated, primary screen (AID 1158); conditions: 5 h, higher = more signal;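 further: serum-stimulated A549 lung adenocarcinoma cells; signal is phosphorylated S6 detected by cytoblot immunostaining with HRP secondary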
[18] = target: NADPH oxidase 2 (Homo sapiens) (UniProt P04839); test: compounds shifting NOX2 Amplex Red fluorescence – cell-based, HEK293-NOX2, PMA-stimulated, NOX inhibitor project, primary screen (AID 1159); conditions: 45 min, higher = more signal, called active from +8 up or from −8 down; further: test concentration not given here
[19] = target: NADPH oxidase 4 (Homo sapiens) (UniProt Q9NPH5); test: compounds shifting NOX4 Amplex Red fluorescence – cell-based, HEK293-NOX4, tetracycline-induced, NOX inhibitor project, primary screen (AID 1160); conditions: HEK293-NOX4, Amplex Red H2O2 fluorescence, 45 min; higher = more signal, called active from +8 up or from −8 down
[20] = target: NADPH oxidase 5 (Homo sapiens) (UniProt Q96PH1); test: compounds shifting NOX5 Amplex Red fluorescence – cell-based, HEK293-NOX5, NOX inhibitor project, primary screen (AID 1161); conditions: HEK293-NOX5, ionomycin, 45 min, higher = more signal
Sequence of NADPH oxidase 5 (Homo sapiens) (Q96PH1 whole entry, looked up): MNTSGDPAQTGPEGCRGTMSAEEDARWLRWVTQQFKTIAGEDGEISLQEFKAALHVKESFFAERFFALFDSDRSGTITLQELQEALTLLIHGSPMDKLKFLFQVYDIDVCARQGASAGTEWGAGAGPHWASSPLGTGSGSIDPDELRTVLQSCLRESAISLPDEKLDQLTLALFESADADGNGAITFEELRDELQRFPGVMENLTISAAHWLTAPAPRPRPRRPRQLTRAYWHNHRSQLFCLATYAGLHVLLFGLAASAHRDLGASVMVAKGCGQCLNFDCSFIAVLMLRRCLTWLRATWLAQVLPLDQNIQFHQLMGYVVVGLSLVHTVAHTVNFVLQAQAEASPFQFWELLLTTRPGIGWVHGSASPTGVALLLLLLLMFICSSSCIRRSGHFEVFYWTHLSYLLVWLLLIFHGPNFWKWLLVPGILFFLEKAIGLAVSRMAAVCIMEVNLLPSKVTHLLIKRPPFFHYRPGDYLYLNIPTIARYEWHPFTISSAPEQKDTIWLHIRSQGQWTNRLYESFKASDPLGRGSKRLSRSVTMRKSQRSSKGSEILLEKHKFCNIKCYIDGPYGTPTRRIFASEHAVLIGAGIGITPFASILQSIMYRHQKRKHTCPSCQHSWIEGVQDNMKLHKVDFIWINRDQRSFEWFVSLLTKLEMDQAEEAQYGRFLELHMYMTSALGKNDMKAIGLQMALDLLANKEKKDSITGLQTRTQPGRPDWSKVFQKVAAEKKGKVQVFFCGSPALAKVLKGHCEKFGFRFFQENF

Sequence of Torsin-1A (Homo sapiens) (O14656 whole entry, looked up): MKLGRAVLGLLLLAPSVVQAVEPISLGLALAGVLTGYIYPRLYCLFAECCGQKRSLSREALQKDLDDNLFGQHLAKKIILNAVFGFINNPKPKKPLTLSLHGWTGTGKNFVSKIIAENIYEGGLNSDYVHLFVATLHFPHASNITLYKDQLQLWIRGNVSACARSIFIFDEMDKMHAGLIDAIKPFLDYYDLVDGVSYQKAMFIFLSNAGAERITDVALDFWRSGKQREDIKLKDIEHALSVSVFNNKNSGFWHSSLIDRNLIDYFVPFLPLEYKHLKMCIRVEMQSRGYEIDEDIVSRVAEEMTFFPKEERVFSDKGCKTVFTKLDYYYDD
Sequence of NADPH oxidase 2 (Homo sapiens) (P04839 whole entry, looked up): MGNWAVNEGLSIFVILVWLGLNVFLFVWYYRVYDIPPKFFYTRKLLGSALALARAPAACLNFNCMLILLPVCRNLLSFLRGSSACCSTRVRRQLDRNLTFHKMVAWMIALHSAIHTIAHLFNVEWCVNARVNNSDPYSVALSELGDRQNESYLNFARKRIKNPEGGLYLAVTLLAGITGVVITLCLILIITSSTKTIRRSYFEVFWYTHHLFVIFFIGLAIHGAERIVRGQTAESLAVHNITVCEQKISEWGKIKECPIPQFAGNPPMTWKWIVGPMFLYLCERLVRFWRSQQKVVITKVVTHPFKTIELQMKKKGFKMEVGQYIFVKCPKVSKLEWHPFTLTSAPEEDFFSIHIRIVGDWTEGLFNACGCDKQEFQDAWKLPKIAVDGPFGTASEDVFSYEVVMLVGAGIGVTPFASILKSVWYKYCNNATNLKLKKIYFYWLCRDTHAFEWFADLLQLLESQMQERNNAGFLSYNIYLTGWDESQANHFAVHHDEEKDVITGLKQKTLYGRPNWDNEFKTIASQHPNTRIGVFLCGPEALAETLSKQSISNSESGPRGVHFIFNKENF
Sequence of Streptavidin (Streptomyces avidinii) (P22629 whole entry, looked up): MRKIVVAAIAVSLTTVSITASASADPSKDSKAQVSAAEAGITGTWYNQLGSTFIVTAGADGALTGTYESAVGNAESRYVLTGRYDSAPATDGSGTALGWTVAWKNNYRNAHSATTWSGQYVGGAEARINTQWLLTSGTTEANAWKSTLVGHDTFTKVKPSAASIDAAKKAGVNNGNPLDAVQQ
Sequence of NADPH oxidase 4 (Homo sapiens) (Q9NPH5 whole entry, looked up): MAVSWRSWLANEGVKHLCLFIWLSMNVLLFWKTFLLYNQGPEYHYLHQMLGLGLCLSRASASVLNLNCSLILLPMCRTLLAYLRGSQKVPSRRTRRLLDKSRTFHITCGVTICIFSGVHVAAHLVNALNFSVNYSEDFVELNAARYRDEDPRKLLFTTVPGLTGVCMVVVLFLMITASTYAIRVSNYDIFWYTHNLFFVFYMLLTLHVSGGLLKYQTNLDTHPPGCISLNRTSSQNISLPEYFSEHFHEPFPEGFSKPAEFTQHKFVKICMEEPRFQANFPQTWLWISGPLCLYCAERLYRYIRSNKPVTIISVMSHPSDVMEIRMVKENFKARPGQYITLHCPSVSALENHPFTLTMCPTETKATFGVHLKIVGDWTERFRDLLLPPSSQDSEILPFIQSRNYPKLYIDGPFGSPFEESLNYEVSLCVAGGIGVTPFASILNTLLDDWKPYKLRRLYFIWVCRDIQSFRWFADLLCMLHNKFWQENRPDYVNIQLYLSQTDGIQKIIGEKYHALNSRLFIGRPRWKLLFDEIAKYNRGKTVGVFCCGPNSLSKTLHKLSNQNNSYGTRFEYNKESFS

Compound	composite z-score [1]	z-score [2]	z-score [3]	z-score [4]	z-score [5]	composite z-score [6]	composite z-score [7]	composite z-score (Torsin-1A (Homo sapiens) [8])	composite z-score (Torsin-1A (Homo sapiens) [9])	composite z-score [10]	z-score [11]	composite z-score [12]	z-score [13]	z-score [14]	z-score [15]	z-score [16]	z-score [17]	z-score [18]	z-score [19]	z-score [20]
COc1ccc([Si](C)(C)[C@@H]2[C@@H](CC(=O)N(CCO)Cc3ccccc3)O[C@]3(C(=O)N(Cc4ccc(I)cc4)c4ccccc43)[C@H]2C)cc1	0.29	-4.48 (inactive)	-0.129 (inactive)	-0.505 (inactive)	-0.905 (inactive)	0.349	1.22	0.402	0.603	2.01	0.452 (inactive)	1.03	5.81 (inactive)	1.02 (inactive)	0.408 (inactive)	0.794 (inactive)	0.421	0.454 (inactive)	1.6 (inactive)	1.55
O=C1C2C=CC(C(O)C3CCCCC3)N(n3cnnc3)C2C(=O)N1Cc1ccccc1 (stereo not given)	0.364	-4.7 (inactive)	-1.2 (inactive)	-0.135 (inactive)	-0.233 (inactive)	0.203	0.229	0.187	0.64	1.65	0.253 (inactive)	0.375	2.45 (inactive)	-0.471 (inactive)	0.312 (inactive)	-1.6 (inactive)	1.75	-4 (inactive)	-0.921 (inactive)	-5.07
CC(C)C(=C=CC[C@H](O)c1ccccc1OCCO)C[C@H](O)COCc1ccccc1	-0.042	-2.03 (inactive)	0.297 (inactive)	16 (active)	-0.0014 (inactive)	-0.266	-0.101	-0.0509	1.12	0.0553	-0.188 (inactive)	-0.174	13.2 (active)	2.13 (inactive)	1.54 (inactive)	1.21 (inactive)	-0.181	-1.34 (inactive)	-1.44 (inactive)	-2.38
CC(C)NC(=O)[C@@]1(c2ccc([N+](=O)[O-])cc2)CC(=O)N(CC23CC4CC(CC(C4)C2)C3)[C@@H]1c1ccc(CO)cc1	0.821	-4.42 (inactive)	-0.336 (inactive)	0.362 (inactive)	0.795 (inactive)	0.771	1.19	1.17	1.36	1.95	-0.323 (inactive)	1.56	2.3 (inactive)	0.814 (inactive)	1.86 (inactive)	0.204 (inactive)	-0.248	-0.108 (inactive)	-1.02 (inactive)	-0.0647
[N-]=[N+]=NCc1ccccc1[C@@H]1OC(c2ccc(OCCCO)cc2)=N[C@]1(Cc1ccccc1N=[N+]=[N-])C(=O)O	1.04	-2.25 (inactive)	-1.09 (inactive)	0.526 (inactive)	-0.638 (inactive)	0.488	0.587	0.177	0.585	-0.379	0.0786 (inactive)	0.865	22.9 (active)	6.73 (inactive)	3.2 (inactive)	0.982 (inactive)	0.0708	-1.51 (inactive)	-0.241 (inactive)	0.58
